Structures are written as SMILES. Several values for one entry are separate records, joined by “and”; a condition that tells them apart may be missing. Identical values can stand only once. Activity calls are given as the source filed them. Cut-off read from the data, not from the text of the source, unless noted: active = inhibition above about 80%; inactive = the rest.

The values below come from PubChem BioAssay.

The nature of assay [1]: sensitizers of A549 cells to miR-34 induction, primary screen, imaging, A549 dox-inducible miR-34, nuclei and caspase counts (AID 1347080;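 active = compounds whose cell count with miR-34 switched on is under 0.7 times the count with it off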). To be noted: A549 miR-34 inducible, Hoechst nuclei count, 48 h.
A short description of assay [2]: survival rescue of mitochondrial mutant cells in low glucose, primary screen, MELAS cybrids, Rieske KO mouse fibroblasts, CellTiter-Glo (AID 1508586;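 active = mean z-score across replicates of 1.96 or higher in either the MELAS or the Rieske mutant cell line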;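 note: z relative to plate mean and SD of compound and empty wells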). (In ATP-based viability assays light output follows the ATP content of the culture.)
Assay [3] deals with Mitogen-activated protein kinase 7 (Homo sapiens) (UniProt Q13164). Nature of the assay: ERK5 transactivation activators in reporter cells, primary screen, cell-based, HTS (AID 1508626;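 active = luciferase signal above three times the same-plate solvent-only control wells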;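 note: luciferase driven by Gal4-ERK5 fusion binding five Gal4 sites before minimal TATA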). The conditions noted are these: HeLa Gal4-ERK5 transactivation, 18 h, at 5 µM, stronger effect = higher value.
Assay [4] can be described thus: viability rescue of complex I mutant cybrids, primary screen, cell-based, galactose medium, ATP luminescence (AID 1645843;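 active = z-score of at least 1.8 in each of two replicates, scored against plate mean and spread of sample wells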;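 note: positive z means more ATP and so rescue of galactose-driven cybrid death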). The conditions noted are these: complex I mutant cybrid cells, 72 h, stronger effect = higher value.
For assay [5], the target named is NAD(+) hydrolase SARM1 (Homo sapiens) (UniProt Q6SZW1). Nature of the assay: SARM1 TIR NADase inhibitors, cell lysate, NAD-Glo luminescence (AID 1508614;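 active = compound whose remaining NAD level is above about 45 nM, limit read from the data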;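 note: higher remaining NAD means stronger inhibition of SARM1 NADase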). The conditions noted are these: SAM-TIR HEK293T lysate NADase, at 1 µM, stronger effect = higher value.
The nature of assay [6]: LFS_MB_P medulloblastoma growth inhibition, cell-based, chromothripsis tumors, cisplatin or BGB combos (AID 1671449).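 Note: cells exposed for 96 hours; 0% = vehicle DMSO and 100% = killing by high DMSO.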 The conditions noted are these: LFS_MB_P medulloblastoma cells.
The nature of assay [7]: HDN33 neuroblastoma growth inhibition, cell-based, chromothripsis tumors, cisplatin or BGB combos (AID 1671450).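 Note: cells exposed to compound for four days; 0% = vehicle DMSO and 100% = cell killing by high DMSO.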 To be noted: HDN33 neuroblastoma cells, stronger effect = higher value.
The nature of assay [8]: ICB984 medulloblastoma cell growth inhibition, synergistic combos for chromothripsis tumors, cisplatin or BGB combos (AID 1671451; call rule not given here;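 note: cells exposed for 96 hours before readout; 0% = vehicle DMSO and 100% = killing by high DMSO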). To be noted: ICB984 medulloblastoma cells, drug combinations, stronger effect = higher value.
Assay [9] can be described thus: LFS_MB_1R medulloblastoma cell growth inhibition, synergistic combos for chromothripsis tumors, cisplatin or BGB combos (AID 1671452).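 Note: cells exposed for 96 hours before readout.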 The conditions noted are these: LFS_MB_1R medulloblastoma cells, stronger effect = higher value.
Assay [10] in a line: HTB85 osteosarcoma cell growth inhibition, synergistic combos for chromothripsis tumors, BGB or cisplatin IC20 combos (AID 1671453).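 Note: cells exposed for 96 hours before readout; 0% = vehicle DMSO and 100% = high DMSO killing control.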 The conditions noted are these: HTB85 osteosarcoma cells, drug combinations, stronger effect = higher value.
Assay [11] in a line: CRL2098 osteosarcoma cell growth inhibition, synergistic combos for chromothripsis tumors, BGB or cisplatin IC20 combos (AID 1671454).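 Note: cells exposed for 96 h before readout; 0% = vehicle DMSO and 100% = killing by high DMSO.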 The conditions noted are these: CRL2098 osteosarcoma cells, drug combinations, stronger effect = higher value.
Assay [12] in a line: HD-MB03 medulloblastoma cell growth inhibition, synergistic combos for chromothripsis tumors, BGB or cisplatin IC20 combos (AID 1671455; in the data active = inhibition above about 83%;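 note: 0% = vehicle DMSO and 100% = high DMSO as cytotoxic control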). To be noted: HD-MB03 medulloblastoma cells, stronger effect = higher value.
The mark [13] stands for this setting: stronger effect = lower value, cell number ratio, induced over uninduced.
The mark [14] stands for this setting: measured here: relative caspase fold change +Dox/-Dox.
The mark [15] stands for this setting: measured here: total cells with miR-34 induction, stronger effect = lower value.
Where [16] appears, read: measured here: total cells without miR-34 induction.
Setting [17] is: MELAS cybrid survival, CellTiter-Glo 48 h, stronger effect = higher value.
Where [18] appears, read: Rieske KO mouse fibroblast survival, CellTiter-Glo 72 h.
Setting [19] is: measured here: combination with BGB IC40, at 0.05 µM.

Mitogen-activated protein kinase 7 (Homo sapiens), sequence (Q13164 whole entry, looked up, the tested form may be a part): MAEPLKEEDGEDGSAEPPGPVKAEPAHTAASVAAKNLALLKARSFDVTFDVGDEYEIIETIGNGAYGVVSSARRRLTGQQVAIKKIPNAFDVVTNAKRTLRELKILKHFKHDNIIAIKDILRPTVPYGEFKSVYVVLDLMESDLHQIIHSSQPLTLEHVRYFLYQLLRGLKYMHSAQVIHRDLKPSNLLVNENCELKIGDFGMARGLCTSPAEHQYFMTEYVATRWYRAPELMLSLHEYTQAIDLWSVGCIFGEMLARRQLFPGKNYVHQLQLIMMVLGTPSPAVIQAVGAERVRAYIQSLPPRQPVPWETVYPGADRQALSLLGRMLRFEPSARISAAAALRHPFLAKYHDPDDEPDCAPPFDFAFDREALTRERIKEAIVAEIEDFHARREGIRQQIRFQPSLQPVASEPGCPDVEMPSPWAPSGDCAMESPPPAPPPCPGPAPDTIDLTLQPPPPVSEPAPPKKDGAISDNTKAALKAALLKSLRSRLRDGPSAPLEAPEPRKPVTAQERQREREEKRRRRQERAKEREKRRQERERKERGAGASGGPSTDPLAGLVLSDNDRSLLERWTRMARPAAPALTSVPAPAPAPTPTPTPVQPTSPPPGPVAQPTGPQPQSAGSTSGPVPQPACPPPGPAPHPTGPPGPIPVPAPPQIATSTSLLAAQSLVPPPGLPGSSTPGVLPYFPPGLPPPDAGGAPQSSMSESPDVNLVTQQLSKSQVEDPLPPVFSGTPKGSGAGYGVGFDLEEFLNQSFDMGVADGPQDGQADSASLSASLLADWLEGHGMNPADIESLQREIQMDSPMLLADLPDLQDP
NAD(+) hydrolase SARM1 (Homo sapiens), sequence (Q6SZW1 whole entry, looked up): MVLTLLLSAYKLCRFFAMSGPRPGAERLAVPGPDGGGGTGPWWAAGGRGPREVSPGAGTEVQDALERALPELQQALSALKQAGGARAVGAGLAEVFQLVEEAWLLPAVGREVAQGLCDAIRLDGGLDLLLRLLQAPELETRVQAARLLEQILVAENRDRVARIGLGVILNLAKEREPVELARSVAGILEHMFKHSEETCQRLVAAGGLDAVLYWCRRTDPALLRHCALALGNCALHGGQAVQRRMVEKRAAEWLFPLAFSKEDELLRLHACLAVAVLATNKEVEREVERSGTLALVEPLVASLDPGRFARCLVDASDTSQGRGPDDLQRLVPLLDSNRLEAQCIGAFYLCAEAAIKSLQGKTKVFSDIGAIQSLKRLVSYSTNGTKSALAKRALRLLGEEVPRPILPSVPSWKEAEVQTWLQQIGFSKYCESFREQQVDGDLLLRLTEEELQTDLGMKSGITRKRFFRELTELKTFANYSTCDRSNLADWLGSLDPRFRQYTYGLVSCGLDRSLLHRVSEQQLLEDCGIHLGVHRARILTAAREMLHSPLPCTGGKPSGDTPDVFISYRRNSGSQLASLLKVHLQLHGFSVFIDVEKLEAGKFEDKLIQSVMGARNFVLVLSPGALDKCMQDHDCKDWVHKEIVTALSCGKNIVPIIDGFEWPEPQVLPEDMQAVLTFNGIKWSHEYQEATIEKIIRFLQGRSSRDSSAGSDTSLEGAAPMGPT

Turning to `O=C(Cn1ccnc1[N+](=O)[O-])NCCO`, the fold change in assay [1] (setting [13]) was 0.871 (inactive) and 0.832 (inactive); in assay [1] (setting [14]), 1.39 and 4.67. The cell count in assay [1] (setting [15]) was 8390 and 10900; in assay [1] (setting [16]), 9630 and 13100. For the same compound, the z-score was -0.801 (inactive) in assay [2] (setting [17]) and -0.143 in assay [2] (setting [18]). In assay [3], the luciferase signal is 76 AU (inactive).
In the case of `CN(CCCN1c2ccccc2CCc2ccccc21)CC(=O)c1ccc(Cl)cc1`, the fold change in assay [1] (setting [13]) was 0.782 (inactive) and 0.894 (inactive); in [1] (setting [14]) it was 1.92 and 1.33. Besides, the cell count is 5730 and 6590 in assay [1] (setting [15]); 7330 and 7370 in [1] (setting [16]). The z-score was 0.202 (inactive) in assay [2] (setting [17]); 0.354 in [2] (setting [18]); -1.82 (inactive) and -0.185 (inactive) in assay [4].
With `CC1CCc2cc(F)cc3c(=O)c(C(=O)O)cn1c23` (configuration not stated), the fold change in assay [1] (setting [13]) is 0.911 (inactive) and 0.884 (inactive) and 0.854 (inactive); in [1] (setting [14]) it was 1.2 and 1.04 and 2.46. Further, the cell count was 8860 and 8230 and 11600 in [1] (setting [15]); 9730 and 9310 and 13600 in [1] (setting [16]). Moreover, the z-score is -0.14 (inactive) and 1.18 (inactive) in assay [2] (setting [17]); -0.162 and -0.0831 in assay [2] (setting [18]). The remaining NAD in [5] was 10 nM (inactive). Also, in assay [3], the luciferase signal is 60 AU (inactive). Moreover, the inhibition (usually the drop in the measured response relative to a control, in per cent) in assay [6] (at 0.5 µM, stronger effect = higher value) is 39.2% (inactive) and -31.9% (inactive); in assay [6] (measured here: combination with BGB IC20, at 0.005 µM), -29.5% and 27.9%; in [6] (measured here: combination with BGB IC40, at 0.005 µM) it was -17.3% and 13.7%; in assay [6] (setting [19]), -16.4% and 38.8%; in assay [6] (measured here: combination with cisplatin, at 0.5 µM, stronger effect = higher value) it was 98.2% and -27%; in [6] (measured here: combination with cisplatin, at 5 µM, stronger effect = higher value), -36.8% and -23.2%. Further, the inhibition in [7] (BGB combo, at 5 µM) is -3.97% and 10%; in assay [7] (at 0.5 µM) it was 3.55% (inactive) and 8.84% (inactive); in [7] (cisplatin combo, at 5 µM), 2.48% and 8.76%; in assay [7] (measured here: with BGB IC20 combination, at 0.5 µM), 18.5% and 19.1%; in [7] (measured here: with cisplatin IC20 combination, at 0.5 µM) it was -0.119% and -5.91%; in assay [7] (single agent, at 5 µM), 0.699% and -7.13%. The inhibition was -7.37% and -18.9% in [8] (BGB IC20 combo, at 0.005 µM); -12.9% and -43.9% in [8] (BGB IC40 combo, at 0.005 µM); -20% and -12.5% in assay [8] (BGB IC40 combo, at 0.05 µM); -19.2% (inactive) and -16.4% (inactive) in assay [8] (at 0.5 µM); -20% and -16.9% in assay [8] (cisplatin combo, at 0.05 µM); -31% and -15.5% in [8] (cisplatin combo, at 0.5 µM). For the same compound, the inhibition in [8] (cisplatin combo, at 5 µM) was -18.9% and -31.7%; in assay [8] (measured here: 5 uM single agent, at 5 µM) it was -15.3% and -14.5%; in assay [9] (at 0.5 µM) it was -3.56% (inactive) and 7.41% (inactive); in assay [9] (setting [19]) it was -7.45% and -3.94%; in [9] (measured here: combination with cisplatin, at 0.5 µM) it was 23.1% and 16.6%; in assay [9] (measured here: combination with cisplatin, at 5 µM), 7.04% and -25.3%. The inhibition in [10] (at 0.5 µM) was -21.3% (inactive) and 5.14% (inactive); in assay [10] (measured here: with BGB IC20, at 0.5 µM) it was -53.3% and -0.618%; in [10] (measured here: with BGB IC20, at 5 µM), -33.8% and -1.4%; in assay [10] (measured here: with cisplatin IC20, at 0.5 µM) it was -16.2% and -0.916%; in [10] (measured here: with cisplatin IC20, at 5 µM), -23.6% and -6.11%; in assay [10] (single agent, at 5 µM), -1.52% and 15.2%. Besides, the inhibition was -7.35% (inactive) and -5.05% (inactive) in assay [11] (at 0.5 µM); 15.7% and -0.776% in assay [11] (measured here: combination with BGB at IC20, at 0.5 µM); -17.1% and 17.1% in assay [11] (measured here: combination with cisplatin at IC20, at 0.5 µM); -4.42% (inactive) and 1.31% (inactive) in assay [12] (at 0.5 µM); -11.9% and -3.2% in [12] (measured here: combo with BGB at IC20, at 0.5 µM); 7.79% and 0.674% in assay [12] (measured here: combo with cisplatin at IC20, at 0.5 µM).
In the case of `CC(C)(Oc1ccc(Cl)cc1)C(=O)O`, the fold change was 0.908 (inactive) and 0.929 (inactive) and 0.927 (inactive) in assay [1] (setting [13]); 1.01 and 0.543 and 0.953 in assay [1] (setting [14]). The cell count was 9250 and 7700 and 8560 in [1] (setting [15]); 10200 and 8280 and 9240 in assay [1] (setting [16]). The z-score was -0.232 (inactive) and -0.856 (inactive) in assay [2] (setting [17]); -0.207 and -0.151 in assay [2] (setting [18]); 0.98 (inactive) in assay [4]. Further, the remaining NAD in [5] was 10 nM (inactive). The luciferase signal in [3] is 72 AU (inactive).
